We go through nine molecules from PubChem BioAssay (NCI).

Assay [1] can be described thus: NCI Yeast Anticancer Drug Screen. Data for the rad50 strain (AID 155).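 Further: 0% = growth of vehicle-only cultures of the same strain.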 As to conditions: S. cerevisiae rad50 strain growth inhibition, stronger effect = higher value. In a few lines:
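Yeast carrying a defined DNA repair defect were exposed to test compounds, and growth was compared with vehicle-treated controls to give percent inhibition.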

Assay [2] can be described thus: NCI Yeast Anticancer Drug Screen. Data for the mec2-1 strain (AID 157). The following applies: S. cerevisiae mec2-1 strain, stronger effect = higher value. In a few lines: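 Each compound was tested on mec2-1 yeast, a strain altered in DNA damage repair or cell cycle control. Growth inhibition is reported relative to vehicle.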
The nature of assay [3]: NCI Yeast Anticancer Drug Screen. Data for the sgs1 mgt1 strain (AID 161).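 Further: 0% = growth of cultures given vehicle only.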 The following applies: S. cerevisiae sgs1 mgt1 strain, stronger effect = higher value. In a few lines:
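Mutant yeast exposed to compound; growth scored against vehicle-only wells.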

The nature of assay [4]: NCI Yeast Anticancer Drug Screen. Data for the cln2 rad14 strain (AID 165).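 Further: 0% = growth equal to vehicle treated cultures.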 The following applies: S. cerevisiae cln2 rad14 strain, stronger effect = higher value. In a few lines: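 Test compounds were added to cln2 rad14 yeast cultures; inhibition of growth was then determined by comparison with vehicle treatment.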
Assay [5] in a line: NCI Yeast Anticancer Drug Screen. Data for the bub3 strain (AID 167). The following applies: S. cerevisiae bub3 mutant strain, stronger effect = higher value. In a few lines: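 Compounds were applied to a genetically altered yeast strain carrying a cell-cycle control defect. Growth inhibition was scored against vehicle-treated controls.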
Assay [6] in a line: NCI Yeast Anticancer Drug Screen. Data for the mlh1 rad18 strain (AID 175). The following applies: S. cerevisiae mlh1 rad18 strain growth inhibition, stronger effect = higher value. In a few lines:
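Inhibition values reflect reduced growth of mutant yeast versus vehicle-treated controls following compound exposure; the mutations affect DNA damage repair.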

The mark [7] stands for this setting: at 5.0 µM (retest, dose inferred, filed as 0.5).
The mark [8] stands for this setting: at 50.0 µM (retest, dose inferred, filed as 5.0).

Compounds without any hit were thinned out: in the full panel of roughly 79,000, 15% have a hit. Unmarked numbers belong to inactive results. The source made the active and inactive calls. No stated cut-off is given here; in the data, active means growth inhibition above about 70%; inactive means the rest.

As for `N#CC(C#N)=NNc1cccc(Cl)c1Cl`, the growth inhibition in assay [1] (setting [7]) is 43%; in assay [1] (setting [8]), 73% (active); in assay [1] (at 50.0 µM), 90.8% (active); in assay [2] (setting [7]) it was 48%; in assay [2] (setting [8]) it was 75% (active); in assay [2] (at 50.0 µM), 92.7% (active). Also, the growth inhibition in assay [3] (setting [7]) was 31%; in assay [3] (setting [8]), 100% (active); in assay [3] (at 50.0 µM), 93.2% (active); in assay [4] (setting [7]), 71% (active); in assay [4] (setting [8]), 100% (active); in assay [4] (at 50.0 µM), 90.7% (active). The growth inhibition in assay [5] (setting [7]) was 25%; in assay [5] (setting [8]), 100% (active); in assay [5] (at 50.0 µM) it was 91.8% (active); in assay [6] (setting [7]), 41%; in assay [6] (setting [8]), 66%; in assay [6] (at 50.0 µM) it was 90.2% (active).

Take `CC(=O)CC(=O)Nc1c(C)[c]([Hg][O]C(C)=O)c(C)[c]([Hg][O]C(C)=O)[c]1[Hg][O]C(C)=O`: the growth inhibition was 60% in assay [1] (setting [7]); 93% (active) in assay [1] (setting [8]); 90.8% (active) in assay [1] (at 50.0 µM); 99% (active) in assay [2] (setting [7]); 94% (active) in assay [2] (setting [8]); 92.6% (active) in assay [2] (at 50.0 µM). In addition, the growth inhibition in assay [3] (setting [7]) was 57%; in assay [3] (setting [8]), 94% (active); in assay [3] (at 50.0 µM), 92.8% (active); in assay [4] (setting [7]) it was 33%; in assay [4] (setting [8]), 93% (active); in assay [4] (at 50.0 µM) it was 88% (active). Further, the growth inhibition in assay [5] (setting [7]) is 99% (active); in assay [5] (setting [8]), 94% (active); in assay [5] (at 50.0 µM) it was 92.2% (active); in assay [6] (setting [7]), 85% (active); in assay [6] (setting [8]) it was 93% (active); in assay [6] (at 50.0 µM), 90% (active).

Turning to `C[CH2][Pb]([CH2]C)([CH2]C)[O]C(C)=O`, the growth inhibition was 33% in assay [1] (setting [7]); 48% in assay [1] (setting [8]); 84.8% (active) in assay [1] (at 50.0 µM); 43% in assay [2] (setting [7]); 40% in assay [2] (setting [8]); 76% (active) in assay [2] (at 50.0 µM). Also, the growth inhibition in assay [3] (setting [7]) is 11%; in assay [3] (setting [8]), 98% (active); in assay [3] (at 50.0 µM), 86.8% (active); in assay [4] (setting [7]) it was 29%; in assay [4] (setting [8]), 96% (active); in assay [4] (at 50.0 µM) it was 52.7%. Further, the growth inhibition in assay [5] (setting [7]) is 26%; in assay [5] (setting [8]), 97% (active); in assay [5] (at 50.0 µM) it was 82.4% (active); in assay [6] (setting [7]), 35%; in assay [6] (setting [8]) it was 59%; in assay [6] (at 50.0 µM), 77.1% (active).

Turning to `COc1ccc(/C=C\[N+](=O)[O-])cc1OC`, the growth inhibition in assay [1] (setting [7]) was 47%; in assay [1] (setting [8]) it was 97% (active); in assay [1] (at 50.0 µM), 99.4% (active); in assay [2] (setting [7]), 27%; in assay [2] (setting [8]), 99% (active); in assay [2] (at 50.0 µM) it was 99.7% (active). Moreover, the growth inhibition was 25% in assay [3] (setting [7]); 99% (active) in assay [3] (setting [8]); 99.7% (active) in assay [3] (at 50.0 µM); 12% in assay [4] (setting [7]); 99% (active) in assay [4] (setting [8]); 99% (active) in assay [4] (at 50.0 µM). Besides, the growth inhibition in assay [5] (setting [7]) was 14%; in assay [5] (setting [8]) it was 99% (active); in assay [5] (at 50.0 µM), 99.3% (active); in assay [6] (setting [7]), 28%; in assay [6] (setting [8]) it was 99% (active); in assay [6] (at 50.0 µM), 99.5% (active).

As for `[Cl][Sn]([Cl])([c]1ccccc1)[c]1ccccc1.c1ccc2nc(-c3ccc4ccccc4n3)ccc2c1`, the growth inhibition in assay [1] (setting [7]) is 16%; in assay [1] (setting [8]), 97% (active); in assay [1] (at 50.0 µM) it was 84% (active); in assay [2] (setting [7]), 16%; in assay [2] (setting [8]), 98% (active); in assay [2] (at 50.0 µM), 96% (active). For the same molecule, the growth inhibition in assay [3] (setting [7]) is 32%; in assay [3] (setting [8]), 97% (active); in assay [3] (at 50.0 µM), 75.3% (active); in assay [4] (setting [7]), 6%; in assay [4] (setting [8]), 96% (active); in assay [4] (at 50.0 µM) it was 45.1%. The growth inhibition in assay [5] (setting [7]) is 5%; in assay [5] (setting [8]), 96% (active); in assay [5] (at 50.0 µM), 59.6%; in assay [6] (setting [7]), 23%; in assay [6] (setting [8]) it was 96% (active); in assay [6] (at 50.0 µM), 93.2% (active).

For `COc1cc2c(cc1OC)C(OC)N(C)c1c-2ccc2cc3c(cc12)OCO3` (configuration not stated), the growth inhibition was 16% in assay [1] (setting [7]); 41% in assay [1] (setting [8]); 3.45% in assay [1] (at 50.0 µM); 9% in assay [2] (setting [7]); 12% in assay [2] (setting [8]); -48% in assay [2] (at 50.0 µM). Further, the growth inhibition in assay [3] (setting [7]) was 7%; in assay [3] (setting [8]), 30%; in assay [3] (at 50.0 µM), -22.1%; in assay [4] (setting [7]) it was 16%; in assay [4] (setting [8]) it was 33%; in assay [4] (at 50.0 µM) it was 6.7%. For the same molecule, the growth inhibition in assay [5] (setting [7]) is 2%; in assay [5] (setting [8]) it was 30%; in assay [5] (at 50.0 µM), -40%; in assay [6] (setting [7]) it was 17%; in assay [6] (setting [8]), 24%; in assay [6] (at 50.0 µM) it was -21.8%.

For `CC(=O)Nc1ccc([As](O[As](c2ccc(NC(C)=O)cc2)c2ccc([N+](=O)[O-])cc2)c2ccc([N+](=O)[O-])cc2)cc1` (configuration not stated), the growth inhibition was 99% (active) in assay [1] (setting [7]); 100% (active) in assay [1] (setting [8]); 98.7% (active) in assay [1] (at 50.0 µM); 99% (active) in assay [2] (setting [7]); 100% (active) in assay [2] (setting [8]); 99.7% (active) in assay [2] (at 50.0 µM). In addition, the growth inhibition in assay [3] (setting [7]) was 100% (active); in assay [3] (setting [8]), 99% (active); in assay [3] (at 50.0 µM), 99.5% (active); in assay [4] (setting [7]), 99% (active); in assay [4] (setting [8]) it was 99% (active); in assay [4] (at 50.0 µM) it was 99.3% (active). Further, the growth inhibition in assay [5] (setting [7]) was 99% (active); in assay [5] (setting [8]) it was 99% (active); in assay [5] (at 50.0 µM) it was 99.4% (active); in assay [6] (setting [7]), 99% (active); in assay [6] (setting [8]) it was 99% (active); in assay [6] (at 50.0 µM), 99% (active).

`CCC[CH2][Sn]([CH2]CCC)[S]CC(N)C(=O)O` (configuration not stated): the growth inhibition in assay [1] (setting [7]) was 63%; in assay [1] (setting [8]), 98% (active); in assay [1] (at 50.0 µM) it was 98.5% (active); in assay [2] (setting [7]), 67%; in assay [2] (setting [8]) it was 99% (active); in assay [2] (at 50.0 µM), 98.5% (active). Besides, the growth inhibition is 56% in assay [3] (setting [7]); 95% (active) in assay [3] (setting [8]); 98.1% (active) in assay [3] (at 50.0 µM); 49% in assay [4] (setting [7]); 98% (active) in assay [4] (setting [8]); 98.1% (active) in assay [4] (at 50.0 µM). The growth inhibition in assay [5] (setting [7]) is 80% (active); in assay [5] (setting [8]), 99% (active); in assay [5] (at 50.0 µM), 98% (active); in assay [6] (setting [7]), 62%; in assay [6] (setting [8]), 98% (active); in assay [6] (at 50.0 µM), 97.9% (active).

Take `c1ccc2c(c1)[O][Sn][O]2`: the growth inhibition is 0% in assay [1] (setting [7]); 6% in assay [1] (setting [8]); 98.8% (active) in assay [1] (at 50.0 µM); 1% in assay [2] (setting [7]); 3% in assay [2] (setting [8]); 99.2% (active) in assay [2] (at 50.0 µM). Moreover, the growth inhibition was -1% in assay [3] (setting [7]); 1% in assay [3] (setting [8]); 39.8% in assay [3] (at 50.0 µM); 0% in assay [4] (setting [7]); -1% in assay [4] (setting [8]); 98.8% (active) in assay [4] (at 50.0 µM). For the same molecule, the growth inhibition in assay [5] (setting [7]) is -1%; in assay [5] (setting [8]), 2%; in assay [5] (at 50.0 µM) it was 99.4% (active); in assay [6] (setting [7]), 1%; in assay [6] (setting [8]) it was 3%; in assay [6] (at 50.0 µM), 99% (active).
